From PubChem BioAssay
Most compounds without a hit are left out; they make up all but 19% or so of the library.
SW480 rereplic = A quantitative high throughput screen for small molecules that induce DNA re-replication in SW480 colon adenocarcinoma cells; SW480 DNA re-replication, Hoechst DNA content imaging, 48 h; Potency, µM (series often up to 46.1 µM), for inactives: at the highest dose re-replication activation, hits mostly activators; actives 1.8% (n = 340,000); also: potency is read from the fitted curve at half-maximal effect; % of control where 0% means no effect; nearly all actives have a fitted effect of over 55% in size
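First, 250 cells per well were seeded. Next, compound or vehicle (23 nL) was pinned in, plates sat 48 hr at 37 C. Finally Hoechst was added for 40 min before fluorescence scanning.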
IL1B secr inh = qHTS for Inhibitors of Inflammasome Signaling: IL-1-beta AlphaLISA Primary Screen. AID 743279, 2014. THP-1 LPS/ATP IL-1B secretion, AlphaLISA, 16 h; stronger effect = lower value. actives 4.7% (n = 360,000). activity change, % at 57.5 µM; in the data active = activity change below about -50%; inconclusive = mostly about -30% to -49%; also: % is scaled to controls: 0 for no effect and ±100 for the full control effect
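THP-1 cells pretreated 1 hr with compounds (up to 57.5 uM final), then stimulated with LPS (250 ng/mL final) plus ATP (1.25 mM final); secreted IL-1B measured by AlphaLISA after 16 hr, decreased signal indicating inhibition.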
DT40 TDP1 CPT = qHTS for Inhibitors of human tyrosyl-DNA phosphodiesterase 1 (TDP1): qHTS in cells in presence of CPT | chicken DT40 Tdp1-/-;hTDP1 cells + 20 nM CPT, ATP luminescence, 48 h | Potency, µM (top dose mostly 46.2 µM), for inactives: top-dose activity change, negative = growth inhibition, usual class: inhibitors | actives 12% (n = 420,000); also: potency is read from the fitted curve at half-maximal effect; % is scaled to controls: 0 for no effect and ±100 for the full control effect; nearly all actives have a fitted effect of over 55% in size
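Cell growth measured by CellTiter-Glo luminescence after a minimum 48 h, 37 C compound exposure with 20 nM CPT in Tdp1-knockout DT40 cells stably expressing hTDP1, seeded 400/well; qHTS titration format.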
TDP1 cell noCPT = qHTS for Inhibitors of human tyrosyl-DNA phosphodiesterase 1 (TDP1): qHTS in cells in absence of CPT; DT40 Tdp1-/- hTDP1 cells, no CPT, ATP luminescence, 48 h; Potency, µM (titrated, usually from 46.2 µM), for the others: top-dose activity change, negative = growth inhibition, usual class: inhibitors; actives 15% (n = 420,000); also: potency is read from the fitted curve at half-maximal effect; % is scaled to controls: 0 for no effect and ±100 for the full control effect; nearly all actives have a fitted effect of over 55% in size
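Stably hTDP1-transfected Tdp1-null chicken DT40 cells were treated with library compounds minus camptothecin and grown for at least 48 hr at 37 °C, after which cellular ATP was quantified by luminescence.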
BCR signal inh = qHTS Assay to Find Inhibitors of Chronic Active B-Cell Receptor Signaling; ABC-DLBCL IkBa-CBG/CBR reporter, luminescence ratio, 4 h; Potency, µM (highest dose often 46.1 µM), for inactives: at the highest dose activity change, negative = inhibition, most hits filed as inhibitors; actives 0.05% (n = 340,000); AID 493014, 2011; active = well fitted inhibition curve with a large enough effect in the signal ratio, with a control signal flat, not every such curve was filed as active; inconclusive = small, poorly fitted or top-dose-only effect, or effect the other way, or a change in a side signal; the % refers to the signal ratio;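 also: potency is read from the fitted curve at half-maximal effect; plate controls were basal doxycycline-induced cells for no effect and cells given 10 µM MG132 for full effect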
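Cell line TMD8 (human ABC DLBCL), stably expressing tet-inducible CBG68-IkBa fusion and CBR; IMDM/0.5% FBS; cpd up to 46 uM; dox induction, 4 h, 37C/5% CO2; dual luminescence; green/red ratio; MG132 control.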
MCF10A rerep = A quantitative high throughput screen for small molecules that induce DNA re-replication in MCF 10a normal breast cells; MCF 10A DNA re-replication, Hoechst nuclear intensity, 48 h; Potency, µM (series often up to 46.1 µM), for the others: at the top dose activity, positive = re-replication, most hits filed as activators; actives 2.9% (n = 350,000); AID 624296, 2012; also: potency is read from the fitted curve at half-maximal effect; % of control where 0% means no effect; nearly all actives have a fitted effect of over 50% in size
* hit, by the source's call; ? = inconclusive; · = no result shown; [ ] = dose if it differs, or a comment. Unless noted, calls follow the shape of the dose curve; as a rule, active = well fitted curve in the direction sought with a large enough effect; inconclusive = small, poorly fitted or top-dose-only effect, or another doubt; inactive = no such curve, though single readings can be large; an effect the other way counts as inactive or inconclusive.

SMILES	SW480 rereplic	IL1B secr inh	DT40 TDP1 CPT	TDP1 cell noCPT	BCR signal inh	MCF10A rerep
CC(=O)Nc1ccc(S(=O)(=O)NCCSCc2ccccc2Cl)cc1	-2%	-7	9.2µM*	18µM*	-4%	11%
NC(=O)c1ccsc1NC(=O)c1ccc([N+](=O)[O-])o1	?	-68*	13µM*	8.2µM*	?	3.7µM*
COc1ccc(CCNC(=O)c2ccc(CS(=O)(=O)Cc3ccc(C)cc3)o2)cc1OC	·	17	?	23µM*	·	·
CCOc1ccc(/C=C/c2nc(C#N)c(N3CCN(CC)CC3)o2)cc1	·	·	6.5µM*	5.8µM*	·	·
Oc1c(N=NC(=S)Nc2ccccc2F)c2ccccc2n1Cc1cccc(Cl)c1	0%	-11	6.5µM*	6.5µM*	?	7%
CCOc1ccc(CN(C)C(=O)CN2C(=O)NC(c3ccccc3)(c3ccccc3)C2=O)cc1	0%	-59*	?	?	-3%	15%
O=c1cc(O)c2sc(Nc3ccc(Cl)c(F)c3)nc2[nH]1	?	22	5.2µM*	4.6µM*	7%	18%
CCCCN1C(=O)NC(c2ccc(OC)cc2)C(C(=O)OCc2ccccc2)=C1C (configuration not stated)	16%	-5	?	-22%	10%	?
N#Cc1nc(COc2ccccc2)oc1N1CCN(Cc2ccccc2)CC1	-6%	?	?	?	?	?
CC1=NN(C(N)=S)C(=O)C1N=Nc1ccccc1 (configuration not stated)	-2%	10	?	?	?	3%
Cc1cc(C)nc(N/N=C/c2cccc(Cl)c2)n1	-38%	24	-20%	-22%	?	-6%
O=C1CC(c2nnc(Cc3ccc(F)cc3)o2)CN1c1ccccc1 (configuration not stated)	·	·	6%	-3%	·	·
Cc1ccccc1CN1CCN(C(=O)c2cccc3ccccc23)CC1	23%	?	?	?	-6%	-1%
COc1ccc(CN2C(=O)c3ccccc3C2c2nnnn2-c2ccc3c(c2)OCCO3)cc1OC (configuration not stated)	·	40	15µM*	21µM*	·	·
Cc1cccc(Nc2ncnc3c2cnn3C)c1C	·	·	-25%	?	-29%	·
COc1cc(C(=O)N2CCN(c3ccccc3OC)CC2)c([N+](=O)[O-])cc1OC	?	28	-24%	?	-5%	23%
CCCOc1ccc(-c2nn(-c3ccccc3)cc2/C=C2\SC(N)=NC2=O)cc1C	-1%	-8	16µM*	?	0%	?
O=c1[nH]c2ccc(Cl)cc2c(-c2ccccc2)c1CN1CCOCC1	?	-5	?	21µM*	-7%	173%
COc1ccccc1CN(C)CC(=O)Nc1cccc2ccccc12	-16%	-60*	26µM*	26µM*	3%	1%
COCCNC(=O)C(C#N)c1nc2ccccc2nc1N1CCCCCC1 (configuration not stated)	-210%	-71*	-14%	-12%	?	?
COc1ccc(Cc2noc(=O)[nH]2)cc1	·	-3	-7%	-23%	·	·
CC1CCN(S(=O)(=O)c2ccc(NC(=O)CN3CCN(c4ccccc4)CC3)cc2)CC1	7%	0	-28%	-26%	-7%	4%
CC(=O)C[n+]1cccc2cc(Cl)ccc21	·	·	-19%	-28%	·	·
Cc1sc(NC(=O)CSc2ncn(-c3ccccc3)n2)nc1-c1ccccc1	1%	0	?	-58%	18%	13%
COc1cccc(-c2ccc(O)c(CNCc3cccc4ccccc34)c2)n1	·	·	-6%	-19%	·	·
SMILES	SW480 rereplic	IL1B secr inh	DT40 TDP1 CPT	TDP1 cell noCPT	BCR signal inh	MCF10A rerep
CCNc1ncnc2[nH]ncc12	0%	4	6%	-1%	·	3%
N=c1c(C(=O)NC2CCCC2)cc2c(=O)n3ccccc3nc2n1CCCN1CCOCC1	?	31	14%	10%	1%	?
O=C(COc1ccc(C(=S)N2CCOCC2)cc1Cl)Nc1ccccc1Cl	6%	0	-22%	-19%	3%	7%
O=C(Nc1ccc(Cl)cc1)Nc1nnc(SCc2ccccc2)s1	-5%	-17	?	?	?	0%
CC(C(=O)NC(C)(C)C)N(C(=O)CS(=O)CC(=O)Nc1ccc(F)cc1)C1CCCC1 (configuration not stated)	-7%	6	12%	-4%	7%	-4%
COc1cccc(N2CCN(c3ccc4nnc(CCC(=O)Nc5ccc(C)cn5)n4n3)CC2)c1	28%	-14	?	?	-5%	1%
NNC(=O)c1[nH]c2ccc(Cl)cc2c1-c1ccccc1	?	26	?	21µM*	?	9.2µM*
CC(C)CN(C(=O)C1=COCCO1)c1c(N)n(Cc2ccccc2)c(=O)[nH]c1=O	·	7	3%	8%	·	·
CC1(C)C2CCC(C2)C1(C)NC(=O)CNCC1CCCCC1 (configuration not stated)	11%	-78*	0%	?	2%	10%
O=C(OCN1C(=O)c2ccccc2C1=O)c1cc(S(=O)(=O)N2CCOCC2)ccc1F	-3%	-57*	-3%	12%	4%	4%
COc1ccc(N(CC(=O)Nc2ccc(C)c(C)c2)S(=O)(=O)c2c(C)n[nH]c2C)cc1	7%	-124*	?	?	3%	9%
CC(=O)Nc1ccc(C(=O)OCC(=O)NC2CCCCCC2)cc1	·	25	3%	-14%	·	·
Cc1cccc(N2CCN(c3ncnc4onc(-c5ccc(F)cc5)c34)CC2C)c1 (configuration not stated)	·	·	16µM*	15µM*	·	·
COc1ccc(-c2nc3n(c2C)CCC3)cc1	-35%	-11	0%	-28%	0%	?
COc1cccc2sc(N3CCN(C(=O)CCS(=O)(=O)c4ccc(F)cc4)CC3)nc12	·	·	5.8µM*	7.3µM*	-21%	·
COc1ccccc1C(=O)N1c2ccccc2Sc2ccccc21	?	12	5.8µM*	5.8µM*	-1%	23µM*
